This note sets out measurements from PMC7862700, “An all-to-all approach to the identification of sequence-specific readers for epigenetic DNA modifications on cytosine”.

Common to all, as to experiment: DAPPL (digital affinity profiling via proximity ligation, sequencing); 10 mM Tris-HCl pH 7.5, 50 mM NaCl, 1 mM DTT, 4% glycerol, room temperature, 30 min; GST-TFs on glutathione beads, 16-mer random dsDNA library, 0.1% formaldehyde crosslink after washing; high values mean tight binding
Experiment [1] concerns the target T1, FEV (Homo sapiens, UniProt Q99581 1-238).
T1 sequence: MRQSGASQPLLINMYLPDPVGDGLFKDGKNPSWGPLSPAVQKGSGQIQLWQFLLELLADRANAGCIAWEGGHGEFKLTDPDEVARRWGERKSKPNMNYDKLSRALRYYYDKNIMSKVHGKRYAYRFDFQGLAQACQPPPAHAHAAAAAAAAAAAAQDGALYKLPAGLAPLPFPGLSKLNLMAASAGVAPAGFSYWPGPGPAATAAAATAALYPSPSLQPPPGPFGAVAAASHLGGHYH
The following applies: protein: recombinant; tags: N-terminal GST; dsDNA, one strand shown. The method, boiled down: (§1)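 Each value of binding signal is a hexamer's read frequency for a factor divided by the same hexamer's frequency in the tag-only sample. Barcoded, bead-captured GST fusions of human transcription factors made in yeast were pooled with that sample and incubated with 200 nmole of a random double-stranded 16-mer DNA library in Tris/NaCl/DTT/glycerol buffer at room temperature for 30 min. Washing, 0.1% formaldehyde crosslinking, proximity ligation, PCR and Illumina NextSeq500 sequencing followed.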

The target in experiment [2] is ETV5 (Homo sapiens, UniProt P41161 1-510). As to conditions: protein: recombinant; tags: N-terminal GST; dsDNA, one strand shown. Summed up:
as §1

The target in experiment [3] is HSF1 (Homo sapiens, UniProt Q00613 1-529). As to conditions: protein: recombinant; tags: N-terminal GST; chain copies: 3; dsDNA, one strand shown. Summed up:
as §1

Experiment [4] concerns the target T2, SPIC (Homo sapiens, UniProt Q8N5J4 1-248).
T2 sequence: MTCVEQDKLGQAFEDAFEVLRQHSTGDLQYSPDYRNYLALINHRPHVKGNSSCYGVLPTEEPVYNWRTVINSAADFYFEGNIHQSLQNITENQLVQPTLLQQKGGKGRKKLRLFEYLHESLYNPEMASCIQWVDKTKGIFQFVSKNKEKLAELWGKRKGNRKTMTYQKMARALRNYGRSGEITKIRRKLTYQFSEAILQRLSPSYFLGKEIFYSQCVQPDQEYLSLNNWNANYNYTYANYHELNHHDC
The following applies: protein: recombinant; tags: N-terminal GST; dsDNA, one strand shown. Summed up: as §1

Experiment [5] addresses ELF4 (Homo sapiens, UniProt Q99607 1-663). As to conditions: protein: recombinant; tags: N-terminal GST; dsDNA, one strand shown. The method, boiled down: as §1
Experiment [6] concerns the target T3, ELK4 (Homo sapiens, UniProt P28324-2 1-405).
T3 sequence: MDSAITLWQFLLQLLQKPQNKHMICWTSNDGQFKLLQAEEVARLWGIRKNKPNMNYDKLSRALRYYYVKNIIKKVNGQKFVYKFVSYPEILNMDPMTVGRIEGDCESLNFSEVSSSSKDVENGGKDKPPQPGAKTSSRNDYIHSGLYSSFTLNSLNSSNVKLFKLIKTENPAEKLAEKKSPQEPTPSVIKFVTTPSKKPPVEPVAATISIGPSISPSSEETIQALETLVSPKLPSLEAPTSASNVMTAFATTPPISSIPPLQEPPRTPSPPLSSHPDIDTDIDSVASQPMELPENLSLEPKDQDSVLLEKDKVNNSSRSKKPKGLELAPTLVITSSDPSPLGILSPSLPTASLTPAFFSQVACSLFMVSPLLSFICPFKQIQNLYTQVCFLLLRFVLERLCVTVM
As to conditions: protein: recombinant; tags: N-terminal GST; dsDNA, one strand shown. The method, boiled down: as §1

The target in experiment [7] is T4, ETV2 (Homo sapiens, UniProt O00321 1-342).
T4 sequence: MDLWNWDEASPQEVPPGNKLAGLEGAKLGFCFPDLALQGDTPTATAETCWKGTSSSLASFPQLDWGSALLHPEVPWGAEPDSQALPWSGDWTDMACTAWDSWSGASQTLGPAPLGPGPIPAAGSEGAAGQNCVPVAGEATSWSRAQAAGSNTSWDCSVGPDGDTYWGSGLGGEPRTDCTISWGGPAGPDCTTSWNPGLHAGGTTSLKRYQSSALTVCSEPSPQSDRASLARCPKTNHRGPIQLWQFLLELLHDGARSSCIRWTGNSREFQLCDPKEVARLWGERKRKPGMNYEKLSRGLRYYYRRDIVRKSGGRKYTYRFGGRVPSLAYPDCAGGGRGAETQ
As to conditions: protein: recombinant; tags: N-terminal GST; dsDNA, one strand shown. Summed up: as §1

Experiment [8] has as its target T5, ELF3 (Homo sapiens, UniProt P78545 1-371).
T5 sequence: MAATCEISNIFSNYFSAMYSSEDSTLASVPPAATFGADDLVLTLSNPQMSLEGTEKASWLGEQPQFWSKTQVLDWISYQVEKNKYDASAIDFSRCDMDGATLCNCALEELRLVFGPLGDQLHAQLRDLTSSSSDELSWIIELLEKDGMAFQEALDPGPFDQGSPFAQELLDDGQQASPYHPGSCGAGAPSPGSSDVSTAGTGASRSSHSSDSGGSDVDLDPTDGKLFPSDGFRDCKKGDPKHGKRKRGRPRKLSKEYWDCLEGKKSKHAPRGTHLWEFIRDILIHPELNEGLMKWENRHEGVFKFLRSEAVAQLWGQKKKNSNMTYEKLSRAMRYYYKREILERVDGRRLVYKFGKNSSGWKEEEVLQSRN
As to conditions: protein: recombinant; tags: N-terminal GST; dsDNA, one strand shown. Summed up: as §1

Experiment [9] deals with CRX (Homo sapiens, UniProt O43186 1-299). The following applies: protein: recombinant; tags: N-terminal GST; dsDNA, one strand shown. The method, boiled down:
as §1

For experiment [10], the target named is ETV1 (Homo sapiens, UniProt P50549 1-477). The following applies: protein: recombinant; tags: N-terminal GST; dsDNA, one strand shown. The method, boiled down: as §1
Experiment [11] concerns the target T6, ERF (Homo sapiens, UniProt P50548 1-548).
T6 sequence: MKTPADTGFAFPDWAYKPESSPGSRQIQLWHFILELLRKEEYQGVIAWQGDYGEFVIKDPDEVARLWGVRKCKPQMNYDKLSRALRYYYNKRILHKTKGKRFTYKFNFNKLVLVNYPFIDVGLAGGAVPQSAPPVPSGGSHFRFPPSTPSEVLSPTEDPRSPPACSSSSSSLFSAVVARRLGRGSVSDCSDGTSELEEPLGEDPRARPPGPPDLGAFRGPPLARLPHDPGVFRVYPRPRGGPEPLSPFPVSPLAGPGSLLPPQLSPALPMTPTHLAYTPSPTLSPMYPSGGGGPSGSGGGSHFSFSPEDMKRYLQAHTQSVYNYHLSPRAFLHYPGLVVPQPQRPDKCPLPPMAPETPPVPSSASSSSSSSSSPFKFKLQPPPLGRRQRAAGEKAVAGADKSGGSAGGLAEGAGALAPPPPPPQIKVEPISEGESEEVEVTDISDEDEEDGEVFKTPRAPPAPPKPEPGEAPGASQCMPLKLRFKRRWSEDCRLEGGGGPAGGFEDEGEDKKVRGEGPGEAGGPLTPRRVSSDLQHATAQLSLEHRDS
The following applies: protein: recombinant; tags: N-terminal GST; dsDNA, one strand shown. Summed up: as §1

Experiment [12] deals with T7, ETV3L (Homo sapiens, UniProt Q6ZN32 1-361).
T7 sequence: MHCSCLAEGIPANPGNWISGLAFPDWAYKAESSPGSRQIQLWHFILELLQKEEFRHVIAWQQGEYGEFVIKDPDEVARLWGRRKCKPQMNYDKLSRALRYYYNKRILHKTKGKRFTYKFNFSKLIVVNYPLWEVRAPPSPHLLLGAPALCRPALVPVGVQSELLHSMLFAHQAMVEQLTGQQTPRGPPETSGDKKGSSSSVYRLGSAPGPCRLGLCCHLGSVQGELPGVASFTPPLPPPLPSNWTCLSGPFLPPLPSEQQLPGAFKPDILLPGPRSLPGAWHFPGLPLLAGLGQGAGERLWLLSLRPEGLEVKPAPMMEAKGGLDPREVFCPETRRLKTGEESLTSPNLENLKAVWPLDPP
As to conditions: protein: recombinant; tags: N-terminal GST; dsDNA, one strand shown. The method, boiled down: as §1

In experiment [13] the target is T8, ETS2 (Homo sapiens, UniProt P15036 1-469).
T8 sequence: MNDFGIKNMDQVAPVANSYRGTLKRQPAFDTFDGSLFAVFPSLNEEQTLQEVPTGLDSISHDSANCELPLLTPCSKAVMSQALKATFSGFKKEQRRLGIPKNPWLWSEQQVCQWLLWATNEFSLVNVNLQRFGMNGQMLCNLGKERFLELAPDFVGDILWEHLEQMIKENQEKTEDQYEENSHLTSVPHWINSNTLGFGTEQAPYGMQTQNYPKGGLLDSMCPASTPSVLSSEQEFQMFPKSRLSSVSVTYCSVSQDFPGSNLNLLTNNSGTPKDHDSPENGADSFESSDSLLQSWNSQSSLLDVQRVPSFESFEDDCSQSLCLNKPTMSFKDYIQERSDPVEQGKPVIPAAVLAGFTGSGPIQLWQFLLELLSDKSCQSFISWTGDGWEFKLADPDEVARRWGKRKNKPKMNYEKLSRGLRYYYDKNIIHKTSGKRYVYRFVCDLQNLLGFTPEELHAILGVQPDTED
The following applies: protein: recombinant; tags: N-terminal GST; dsDNA, one strand shown. Summed up: as §1

The target in experiment [14] is T9, SPDEF (Homo sapiens, UniProt O95238 1-335).
T9 sequence: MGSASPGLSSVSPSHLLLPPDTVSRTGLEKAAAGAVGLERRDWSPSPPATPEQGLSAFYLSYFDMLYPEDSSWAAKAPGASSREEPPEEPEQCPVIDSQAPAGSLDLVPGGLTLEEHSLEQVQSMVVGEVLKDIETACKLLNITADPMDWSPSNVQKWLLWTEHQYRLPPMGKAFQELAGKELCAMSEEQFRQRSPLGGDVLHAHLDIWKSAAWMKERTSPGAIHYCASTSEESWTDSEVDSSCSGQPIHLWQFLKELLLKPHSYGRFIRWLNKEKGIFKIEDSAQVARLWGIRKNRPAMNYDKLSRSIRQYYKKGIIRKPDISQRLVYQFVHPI
The following applies: protein: recombinant; tags: N-terminal GST; dsDNA, one strand shown. Summed up:
as §1

The target of experiment [15] is T10, ETV7 (Homo sapiens, UniProt Q9Y603 1-341).
T10 sequence: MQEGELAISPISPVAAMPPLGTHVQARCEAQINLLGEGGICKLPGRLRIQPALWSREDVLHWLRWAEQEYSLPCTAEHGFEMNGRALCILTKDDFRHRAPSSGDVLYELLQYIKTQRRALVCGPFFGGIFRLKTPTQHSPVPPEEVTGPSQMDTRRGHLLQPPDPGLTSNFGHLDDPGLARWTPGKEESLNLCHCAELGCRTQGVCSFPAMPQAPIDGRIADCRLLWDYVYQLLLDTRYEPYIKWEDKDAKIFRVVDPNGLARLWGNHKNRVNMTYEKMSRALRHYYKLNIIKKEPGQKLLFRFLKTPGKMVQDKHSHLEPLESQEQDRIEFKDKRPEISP
The following applies: protein: recombinant; tags: N-terminal GST; dsDNA, one strand shown. The method, boiled down:
as §1

For experiment [16], the target named is T11, ELF5 (Homo sapiens, UniProt Q9UKW6-2 1-255).
T11 sequence: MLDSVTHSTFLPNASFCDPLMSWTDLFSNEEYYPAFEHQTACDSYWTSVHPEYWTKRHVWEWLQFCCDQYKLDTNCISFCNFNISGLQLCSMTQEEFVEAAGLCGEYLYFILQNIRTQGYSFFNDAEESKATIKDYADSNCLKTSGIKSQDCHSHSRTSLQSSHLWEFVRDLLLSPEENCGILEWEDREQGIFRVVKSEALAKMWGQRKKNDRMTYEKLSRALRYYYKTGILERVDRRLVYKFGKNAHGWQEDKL
The following applies: protein: recombinant; tags: N-terminal GST; dsDNA, one strand shown. The method, boiled down: as §1

Experiment [17] has as its target T12, ETV3 (Homo sapiens, UniProt P41162-2 1-143).
T12 sequence: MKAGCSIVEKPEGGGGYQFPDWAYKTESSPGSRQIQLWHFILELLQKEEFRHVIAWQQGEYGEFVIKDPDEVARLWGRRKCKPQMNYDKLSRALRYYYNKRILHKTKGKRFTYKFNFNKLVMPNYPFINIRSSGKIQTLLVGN
As to conditions: protein: recombinant; tags: N-terminal GST; dsDNA, one strand shown. Summed up:
as §1

Experiment [18] has as its target ETV6 (Homo sapiens, UniProt P41212 1-452). As to conditions: protein: recombinant; tags: N-terminal GST; dsDNA, one strand shown. Summed up:
as §1

CRX, sequence (O43186 whole entry): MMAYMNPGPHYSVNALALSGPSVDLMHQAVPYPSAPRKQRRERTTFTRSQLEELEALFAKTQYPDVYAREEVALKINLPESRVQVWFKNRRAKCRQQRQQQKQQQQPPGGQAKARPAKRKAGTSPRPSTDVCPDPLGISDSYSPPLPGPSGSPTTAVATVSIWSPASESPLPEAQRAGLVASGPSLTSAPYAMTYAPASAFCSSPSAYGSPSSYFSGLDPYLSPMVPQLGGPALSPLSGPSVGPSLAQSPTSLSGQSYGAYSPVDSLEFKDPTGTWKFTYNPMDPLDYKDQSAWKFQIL
ETV6, sequence (P41212 whole entry): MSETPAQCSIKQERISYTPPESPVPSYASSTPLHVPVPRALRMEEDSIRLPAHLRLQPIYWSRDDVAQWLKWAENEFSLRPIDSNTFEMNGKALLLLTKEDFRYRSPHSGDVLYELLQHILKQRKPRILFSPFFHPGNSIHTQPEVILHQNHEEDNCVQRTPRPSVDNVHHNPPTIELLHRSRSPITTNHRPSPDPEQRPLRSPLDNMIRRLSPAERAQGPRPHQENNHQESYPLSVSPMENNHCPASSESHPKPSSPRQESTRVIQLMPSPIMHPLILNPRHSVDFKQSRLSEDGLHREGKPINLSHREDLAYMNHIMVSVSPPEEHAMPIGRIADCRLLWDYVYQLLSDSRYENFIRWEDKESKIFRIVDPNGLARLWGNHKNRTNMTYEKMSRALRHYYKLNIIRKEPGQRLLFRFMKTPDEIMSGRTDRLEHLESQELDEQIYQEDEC
ETV1, sequence (P50549 whole entry): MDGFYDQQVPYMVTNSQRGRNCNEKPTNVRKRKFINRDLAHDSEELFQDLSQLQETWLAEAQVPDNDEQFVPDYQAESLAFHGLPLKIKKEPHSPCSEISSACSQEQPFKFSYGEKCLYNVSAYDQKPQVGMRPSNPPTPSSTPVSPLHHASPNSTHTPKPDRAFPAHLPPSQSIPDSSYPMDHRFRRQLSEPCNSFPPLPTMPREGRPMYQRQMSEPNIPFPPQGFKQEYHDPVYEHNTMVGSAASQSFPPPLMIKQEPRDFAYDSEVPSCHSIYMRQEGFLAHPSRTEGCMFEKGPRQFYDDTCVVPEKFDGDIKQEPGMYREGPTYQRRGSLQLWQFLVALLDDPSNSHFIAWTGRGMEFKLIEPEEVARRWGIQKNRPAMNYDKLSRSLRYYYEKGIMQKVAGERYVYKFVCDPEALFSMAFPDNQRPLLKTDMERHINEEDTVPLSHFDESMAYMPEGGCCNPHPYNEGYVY
ETV5, sequence (P41161 whole entry): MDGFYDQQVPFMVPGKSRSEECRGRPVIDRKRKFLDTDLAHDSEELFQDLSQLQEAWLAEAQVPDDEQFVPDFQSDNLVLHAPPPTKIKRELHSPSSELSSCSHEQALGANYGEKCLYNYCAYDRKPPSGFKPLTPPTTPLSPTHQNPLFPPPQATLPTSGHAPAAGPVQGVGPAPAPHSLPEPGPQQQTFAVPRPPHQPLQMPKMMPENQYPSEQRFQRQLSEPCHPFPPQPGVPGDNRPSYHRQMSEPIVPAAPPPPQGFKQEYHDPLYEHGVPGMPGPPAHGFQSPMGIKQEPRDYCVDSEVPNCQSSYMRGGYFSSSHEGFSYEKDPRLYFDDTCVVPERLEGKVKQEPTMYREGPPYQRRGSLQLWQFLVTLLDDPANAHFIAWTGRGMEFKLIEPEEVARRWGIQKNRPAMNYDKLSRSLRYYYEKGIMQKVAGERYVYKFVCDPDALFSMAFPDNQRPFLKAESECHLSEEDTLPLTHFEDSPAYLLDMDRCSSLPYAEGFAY
HSF1, sequence (Q00613 whole entry): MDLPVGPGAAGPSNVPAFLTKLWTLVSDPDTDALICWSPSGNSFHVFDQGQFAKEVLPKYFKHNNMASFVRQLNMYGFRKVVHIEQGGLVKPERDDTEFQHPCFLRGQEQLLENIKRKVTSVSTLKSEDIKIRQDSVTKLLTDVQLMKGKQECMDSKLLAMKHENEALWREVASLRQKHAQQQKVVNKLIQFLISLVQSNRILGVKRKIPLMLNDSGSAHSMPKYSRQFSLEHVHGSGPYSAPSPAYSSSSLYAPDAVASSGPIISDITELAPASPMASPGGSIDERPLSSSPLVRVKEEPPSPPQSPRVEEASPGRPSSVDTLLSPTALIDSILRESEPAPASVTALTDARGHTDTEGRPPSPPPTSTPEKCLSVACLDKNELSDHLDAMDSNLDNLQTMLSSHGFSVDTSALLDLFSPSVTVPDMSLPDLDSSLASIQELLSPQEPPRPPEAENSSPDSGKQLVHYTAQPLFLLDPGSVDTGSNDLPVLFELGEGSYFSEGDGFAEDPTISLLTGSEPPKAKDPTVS
ELF4, sequence (Q99607 whole entry): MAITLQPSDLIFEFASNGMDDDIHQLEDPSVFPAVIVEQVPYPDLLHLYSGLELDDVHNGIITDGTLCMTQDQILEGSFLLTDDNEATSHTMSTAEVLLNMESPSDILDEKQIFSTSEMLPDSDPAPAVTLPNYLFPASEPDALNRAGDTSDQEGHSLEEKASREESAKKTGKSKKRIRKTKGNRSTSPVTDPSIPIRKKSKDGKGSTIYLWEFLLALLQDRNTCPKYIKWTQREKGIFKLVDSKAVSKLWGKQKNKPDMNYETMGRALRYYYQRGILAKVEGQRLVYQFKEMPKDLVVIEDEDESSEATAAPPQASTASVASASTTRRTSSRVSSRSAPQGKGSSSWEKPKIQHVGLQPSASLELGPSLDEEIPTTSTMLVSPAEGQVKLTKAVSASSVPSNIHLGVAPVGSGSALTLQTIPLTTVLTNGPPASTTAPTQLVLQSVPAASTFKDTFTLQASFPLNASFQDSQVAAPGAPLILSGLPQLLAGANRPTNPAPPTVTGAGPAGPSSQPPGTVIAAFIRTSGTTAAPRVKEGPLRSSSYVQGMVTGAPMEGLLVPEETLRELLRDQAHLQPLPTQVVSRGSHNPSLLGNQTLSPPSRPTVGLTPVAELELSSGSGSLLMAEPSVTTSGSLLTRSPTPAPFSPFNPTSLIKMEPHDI

Regarding CTTCTT, the binding signal in [1] was 1.48 fold enrichment (6-mer frequency, TF over GST control); in experiment [2], 1.59 fold enrichment (6-mer frequency, TF over GST control); in [3], 1.84 fold enrichment (6-mer frequency, TF over GST control); in experiment [4], 1.61 fold enrichment (6-mer frequency, TF over GST control); in experiment [5], 1.6 fold enrichment (6-mer frequency, TF over GST control); in experiment [6], 1.58 fold enrichment (6-mer frequency, TF over GST control). Further, the binding signal is 1.53 fold enrichment (6-mer frequency, TF over GST control) in experiment [7]; 1.45 fold enrichment (6-mer frequency, TF over GST control) in [8]; 1.89 fold enrichment (6-mer frequency, TF over GST control) in experiment [9]; 1.48 fold enrichment (6-mer frequency, TF over GST control) in experiment [10]; 1.53 fold enrichment (6-mer frequency, TF over GST control) in [11]; 1.59 fold enrichment (6-mer frequency, TF over GST control) in experiment [12]. Further, the binding signal in experiment [13] was 1.35 fold enrichment (6-mer frequency, TF over GST control); in experiment [14], 1.54 fold enrichment (6-mer frequency, TF over GST control); in experiment [15] it was 1.44 fold enrichment (6-mer frequency, TF over GST control); in experiment [16] it was 1.65 fold enrichment (6-mer frequency, TF over GST control); in experiment [17], 1.6 fold enrichment (6-mer frequency, TF over GST control); in [18] it was 1.64 fold enrichment (6-mer frequency, TF over GST control).
